We go through 36 compounds from PubChem BioAssay.
Note: test concentration not given here.

A short description of the first assay: MM1S cell viability effects, profiling panel, calcein-AM fluorescence, 48 h, basal (AID 1165).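 Note: viability of MM1S multiple myeloma cells under basal unstimulated conditions.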 Conditions: higher = more signal.
As for `COCCOC(=O)N1C(=O)[C@@]2(c3cc(C#Cc4ccc(OC)cc4)ccc31)[C@H](c1ccc(OCCO)cc1)N1[C@H](c3ccccc3)[C@H](c3ccccc3)OC(=O)[C@H]1[C@@H]2C(=O)N1CCN(c2ncccn2)CC1`, the z-score was -0.624.

Regarding `CCC[C@@H]1C[C@@]1(CCC)[C@@H](NC(=O)c1ccccc1)c1cccc(Cl)c1`, the z-score was -1.78.

Regarding `[N-]=[N+]=Nc1ccccc1[C@H]1OC(c2ccc(OCCCO)cc2)=N[C@@]1(CCS(=O)(=O)c1ccccc1)C(=O)NCC(O)CO` (stereo partly specified), the z-score is -0.826.

With `O=C1N[C@@H](Cc2ccccc2)C(=O)N2[C@@H]1C[C@@H](C(=O)O)[C@H]2c1cccc(OCCO)c1`, the z-score is -2.61.

`COc1ccc([Si](C)(C)[C@@H]2[C@@H](CC(=O)N3CCC[C@H]3CO)O[C@]3(C(=O)N(c4ccccc4)c4ccccc43)[C@H]2C)cc1`: the z-score was -0.011.

As for `CC(C)N1C(=O)C[C@@](C(=O)NCC(F)(F)F)(c2ccc([N+](=O)[O-])cc2)[C@H]1c1ccc(CO)cc1`, the z-score was -0.464.

As to `CN1C(=O)C2C=CC(C(O)C#Cc3ccccc3)N(N3CCCCC3)C2C1=O` (stereo unspecified), the z-score was 0.241.

For `C=C(C)[C@@H]1CC=C(C(O)C2C=CC3C(=O)N(C)C(=O)C3N2Nc2ccccc2)CC1` (stereo partly specified), the z-score is -1.36.

As for `C=CCOC(=O)[C@@H]1[C@H]2C(=O)O[C@H](c3ccccc3)[C@H](c3ccccc3)N2[C@H](c2ccc(OCCOC(=O)[C@@H]3C[C@@H]4C(=O)NCC(=O)N4[C@@H]3c3ccc(O)cc3)cc2)[C@@]12C(=O)Nc1ccc(I)cc12`, the z-score was -0.647.

As to `COC(=O)[C@@]1(Cc2ccc(OC)cc2)[C@H]2c3cc(C(=O)N(C)C)n(CCc4ccccn4)c3C[C@H]2CN1C(=O)c1ccccc1`, the z-score is -1.19.

A short description of a further assay: basal RPMI8226 viability, no added stimulus, profiling panel, cell-based, calcein-AM fluorescence, 48 h, PK04 Diversity Set (AID 1166).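 Note: cells grown under basal conditions without added stimulus.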 Conditions: RPMI8226 myeloma viability, higher = more signal.
Take `O=C1C2C=CC(C(O)Cc3ccccc3)N(n3cnnc3)C2C(=O)N1Cc1ccccc1` (stereo unspecified): the z-score was -1.11.

As for `Cc1ccc(S[C@]2(C(=O)NCCCN(C)C)CC(=O)N(Cc3ccccc3C(F)(F)F)[C@@H]2c2ccc(CO)cc2)cc1`, the z-score is 0.595.

On to `COc1cc(C(O)C2C=CC3C(=O)NC(=O)C3N2Nc2ccccn2)cc(OC)c1OC` (stereo unspecified), for which the z-score was 0.611.

As for `C=CCNC(=O)[C@H]1[C@@H]2C(=O)O[C@@H](c3ccccc3)[C@@H](c3ccccc3)N2[C@@H](c2ccccc2OCCO)[C@]12C(=O)Nc1ccc(C#CCC(C(=O)OC)C(=O)OC)cc12`, the z-score is -4.63.

In the case of `COCCOC(=O)N1C(=O)[C@@]2(c3cc(C#CCNC(N)=O)ccc31)[C@H](C(=O)N1CCN(c3ncccn3)CC1)[C@H]1C(=O)O[C@H](c3ccccc3)[C@H](c3ccccc3)N1[C@@H]2c1ccc(OCCO)cc1`, the z-score is 0.287.

Turning to `CCOC(=O)C[C@H]1[C@H](OC(=O)c2ccc(C(=O)c3ccccc3)cc2)[C@@H](NC(=O)c2ccc3ccccc3c2)c2cc(OCCCO)ccc2N1C(=O)Cc1ccc(OC)cc1`, the z-score is 0.39.

With `C[C@H]1NC(=O)[C@@]23C(=O)N[C@@H](Cc4ccccc4)C2[C@H](C)[C@@]2(C)O[C@H]2C3/C=C/C/C=C\CNC(=O)[C@@H]2CCCN2C1=O` (stereo partly specified), the z-score was 0.727.

As to `C=C(CCCC)/C(=C/C[C@@H](OC(=O)c1ccncc1)c1ccc(OCCO)cc1)c1cc(C(=O)OC)ccc1OC`, the z-score is -0.385.

`CN1C(=O)C2C=CC(C(O)c3ccc([N+](=O)[O-])cc3)N(N3CCCCC3)C2C1=O` (stereo unspecified): the z-score was -0.721.

In the case of `CC(C)C(=C=CC[C@H](O)c1ccc(OCCO)cc1)CCO`, the z-score is -2.14.

Consider `C[C@H]1C2[C@H](Cc3ccccc3)NC(=O)[C@]23C(=O)N[C@H](Cc2ccccc2)C(=O)N2CCC[C@H]2C(=O)NC/C=C\C/C=C/C3[C@@H]2O[C@]12C` (stereo partly specified), for which the z-score was -0.0608.

As to `CN(C)CCCCCCNC(=O)[C@H]1C[C@H]2C(=O)N[C@@H](CCCCN)C(=O)N2[C@H]1c1cccc(OCCO)c1`, the z-score is -0.497.

With `C=CCC(OC(C)=O)[C@@H]1[C@@H](N(Cc2cc3ccccc3o2)C(=O)c2cccc3ccccc23)c2cc(OCCCO)ccc2N1C(=O)c1ccc(-c2ccccc2)cc1` (stereo partly specified), the z-score was -2.25.

As for `COC(=O)[C@@]1(Cc2ccc(OC)cc2)[C@H]2c3cc(C(=O)N4CCCC4)n(Cc4ccc(O)c(OC)c4)c3C[C@H]2CN1C(=O)c1ccccc1`, the z-score is -0.243.

Turning to `COC(=O)[C@@]1(Cc2ccc(OC)cc2)[C@H]2c3cc(C(=O)N4CCCC4)n(Cc4ccc(C)c(F)c4F)c3C[C@H]2CN1C(=O)c1ccccc1`, the z-score is -2.66.

In the case of `C=CCOC(=O)[C@H]1[C@@H]2C(=O)O[C@@H](c3ccccc3)[C@@H](c3ccccc3)N2[C@@H](c2ccc(OCCOC(=O)[C@@H]3C[C@@H]4C(=O)N[C@@H](CCCCNC(C)=O)C(=O)N4[C@@H]3c3ccc(O)cc3)cc2)[C@]12C(=O)Nc1ccccc12`, the z-score is -0.133.

In the case of `COC(=O)[C@@]1(Cc2ccc(OC)cc2)[C@H]2c3cc(C(=O)N(C)C)n(Cc4ccc(S(C)(=O)=O)cc4)c3C[C@H]2CN1C(=O)c1ccccc1`, the z-score is 1.51.

With `CC(C)=CCN[C@H](CO)c1ccccc1`, the z-score is -1.9.

Regarding `COC(=O)[C@@]1(Cc2ccc(F)cc2)[C@H]2c3cc(C(=O)N4CCCC4)n(Cc4ccc(S(C)(=O)=O)cc4)c3C[C@H]2CN1C(=O)c1ccccc1`, the z-score is -1.35.

With `COc1ccc(C#Cc2ccc3c(c2)[C@]2(C(=O)N3)[C@H](C(=O)Nc3nc4ccccc4s3)[C@H]3C(=O)O[C@H](c4ccccc4)[C@H](c4ccccc4)N3[C@@H]2c2ccc(O)cc2)cc1`, the z-score was -1.37.

In the case of `[N-]=[N+]=Nc1ccccc1[C@H]1OC(c2ccc(OCCCO)cc2)=N[C@@]1(CCS(=O)(=O)c1ccccc1)C(N)=O`, the z-score was 0.0418.

For `CC(C)c1ccc(NN2C(C(O)c3ccc(B(O)O)cc3)C=CC3C(=O)N(c4ccccc4)C(=O)C32)cc1` (stereo unspecified), the z-score was -0.587.

Consider `COC(=O)[C@@]1(Cc2ccc(F)cc2)[C@H]2c3cc(C(=O)N(C)C)n(Cc4ccccc4)c3C[C@H]2CN1C(=O)c1ccccc1`, for which the z-score is -0.997.

Consider `[N-]=[N+]=Nc1ccccc1[C@@H]1OC(c2ccc(OCCCO)cc2)=N[C@]1(Cc1ccccc1)C(=O)N1CCOCC1`, for which the z-score was -4.17.

Consider `CN(C)C(=O)[C@]1(Cc2ccccc2N=[N+]=[N-])N=C(c2ccc(OCCCO)cc2)O[C@@H]1c1ccccc1N=[N+]=[N-]`, for which the z-score was -3.67.

In the case of `CC(C)NC(=O)[C@@]1(c2ccc([N+](=O)[O-])cc2)CC(=O)N(C2CCCCC2)[C@@H]1c1ccc(CO)cc1I`, the z-score was -2.58.

With `COCCOC(=O)N1C(=O)[C@@]2(c3cc(C#Cc4ccc(OC)cc4)ccc31)[C@H](c1ccc(OCCO)cc1)N1[C@H](c3ccccc3)[C@H](c3ccccc3)OC(=O)[C@H]1[C@@H]2C(=O)N1CCN(c2ncccn2)CC1`, the z-score was -0.412.

Consider `CCC[C@@H]1C[C@@]1(CCC)[C@@H](NC(=O)c1ccccc1)c1cccc(Cl)c1`, for which the z-score was -0.385.

For `[N-]=[N+]=Nc1ccccc1[C@H]1OC(c2ccc(OCCCO)cc2)=N[C@@]1(CCS(=O)(=O)c1ccccc1)C(=O)NCC(O)CO` (stereo partly specified), the z-score was 0.395.

On to `O=C1N[C@@H](Cc2ccccc2)C(=O)N2[C@@H]1C[C@@H](C(=O)O)[C@H]2c1cccc(OCCO)c1`, for which the z-score was 0.358.

With `COc1ccc([Si](C)(C)[C@@H]2[C@@H](CC(=O)N3CCC[C@H]3CO)O[C@]3(C(=O)N(c4ccccc4)c4ccccc43)[C@H]2C)cc1`, the z-score is 0.17.

Take `CC(C)N1C(=O)C[C@@](C(=O)NCC(F)(F)F)(c2ccc([N+](=O)[O-])cc2)[C@H]1c1ccc(CO)cc1`: the z-score was -1.66.

On to `CN1C(=O)C2C=CC(C(O)C#Cc3ccccc3)N(N3CCCCC3)C2C1=O` (stereo unspecified), for which the z-score was 0.609.

In the case of `C=C(C)[C@@H]1CC=C(C(O)C2C=CC3C(=O)N(C)C(=O)C3N2Nc2ccccc2)CC1` (stereo partly specified), the z-score is 0.0835.

With `C=CCOC(=O)[C@@H]1[C@H]2C(=O)O[C@H](c3ccccc3)[C@H](c3ccccc3)N2[C@H](c2ccc(OCCOC(=O)[C@@H]3C[C@@H]4C(=O)NCC(=O)N4[C@@H]3c3ccc(O)cc3)cc2)[C@@]12C(=O)Nc1ccc(I)cc12`, the z-score is -0.319.

For `COC(=O)[C@@]1(Cc2ccc(OC)cc2)[C@H]2c3cc(C(=O)N(C)C)n(CCc4ccccn4)c3C[C@H]2CN1C(=O)c1ccccc1`, the z-score is -2.59.
